Screening data (PubChem)
SENP8 block-1 – SENP8 protease inhibitors, primary screen, biochemical, luminescence; Sentrin-specific protease 8 (Homo sapiens), Q96LD8; purified SENP8, Z-RLRGG-aminoluciferin cleavage; inhibition, % at 10 µM; actives 1.2% (n = 330,000); AID 2540, 2010; in the data active means inhibition above about 50%
SENP6 block – SENP6 protease inhibitors, primary screen, biochemical, luminescence, uHTS; Recombinant SENP6 catalytic domain, aminoluciferin luminescence; inhibition, % at 10 µM; actives 1.8% (n = 330,000); AID 2599, 2010;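 active means inhibition above about 50% at the single tested dose, limit read from the data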;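 further: plate controls were DMSO wells with enzyme for no effect and DMSO wells lacking enzyme for full effect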
Target sequence (Q9GZR1 628-1112 limits assumed): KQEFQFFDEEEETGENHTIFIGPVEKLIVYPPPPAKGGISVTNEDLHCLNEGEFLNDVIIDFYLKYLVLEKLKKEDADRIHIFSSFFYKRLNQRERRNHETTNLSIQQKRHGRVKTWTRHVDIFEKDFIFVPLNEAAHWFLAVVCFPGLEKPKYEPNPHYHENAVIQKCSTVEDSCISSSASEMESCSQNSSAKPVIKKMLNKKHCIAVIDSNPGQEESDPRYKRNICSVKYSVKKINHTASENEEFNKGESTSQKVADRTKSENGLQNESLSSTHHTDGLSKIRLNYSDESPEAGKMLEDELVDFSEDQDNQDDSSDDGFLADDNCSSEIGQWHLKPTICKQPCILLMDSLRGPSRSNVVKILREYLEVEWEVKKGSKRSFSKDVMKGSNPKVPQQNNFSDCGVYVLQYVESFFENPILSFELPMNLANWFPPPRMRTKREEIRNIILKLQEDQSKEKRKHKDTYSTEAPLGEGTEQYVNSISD
SENP7 block – SENP7 protease inhibitors, primary screen, biochemical, luminescence, uHTS. recombinant SENP7, Z-RLRGG-aminoluciferin luminescence, 40 min. AID 434973, 2010. inhibition, % at 5 µM. Sentrin-specific protease 7 (Homo sapiens), Q9BQF6. actives 1.5% (n = 330,000);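 active means inhibition above about 50% at the single test dose, limit read from the data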;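 further: plate controls were DMSO with enzyme for no effect and no enzyme buffer wells for full effect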
SENP8 block-2 – human SENP8 protease inhibitors, primary screen, biochemical, fluorescence, Nedd8 protein substrate, uHTS; recombinant SENP8; inhibition, % at 20 µM; actives 0.64% (n = 360,000); Sentrin-specific protease 8 (Homo sapiens), Q96LD8; in the data active means inhibition mostly above about 40%, no sharp cut-off; inactive means mostly below about 27%
TRAIL sens C8 – viability loss with TRAIL in NB7+C8 cells, primary screen, TRAIL sensitizer project, cell-based, ATPlite luminescence. inhibition (viability loss, TRAIL sensitization), % at 10 µM. actives 1% (n = 360,000). AID 624354, 2012;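 active means compounds causing at least 50% loss of cell viability in the single-dose screen, relative to plate controls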
PPC-1+TRAIL kill – compounds killing PPC-1 cancer cells with TRAIL present, primary screen, TRAIL potentiator project, ATPLite luminescence, uHTS; PPC-1 cells + TRAIL, ATPLite viability luminescence; cell killing (% activity), % at 4 µM or 5 µM; actives 0.41% (n = 220,000); AID 1443, 2008;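 active means cell killing above 50% in the first pass at 4 µM, then a duplicate retest at 5 µM averaging 50% or more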;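 further: plate controls were cells with TRAIL plus DMSO for no effect and medium-only wells lacking cells for full effect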
SENP8 conf – SENP8 protease inhibitors, retest, confirmation, biochemical, luminescence, single concentration. shares compounds with SENP7 block. Recombinant SENP8, Z-RLRGG-aminoluciferin luminescence, 60 min. inhibition, % at 12.5 µM. actives 40% (n = 6,200). AID 488912, 2010;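 active means mean inhibition across replicates above about 50%, limit read from the data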
SENP6 confirm – SENP6 protease inhibitors, confirmation, biochemical, luminescence, single concentration | shares compounds with SENP7 block | recombinant SENP6, Z-RLRGG-aminoluciferin luminescence | inhibition, % at 12.5 µM | actives 58% (n = 6,200) | AID 488915, 2010
SENP7 confirm – SENP7 protease inhibitors, retest, confirmation, biochemical, luminescence, single concentration. shares compounds with SENP7 block. AID 488917, 2010. inhibition, % at 12.5 µM. recombinant SENP7, Z-RLRGG-aminoluciferin luminescence, 40 min. actives 69% (n = 6,200)
Casp3 SENP sel – caspase-3 protease inhibitors, confirmation, selectivity assay for SENP inhibitor project, biochemical, single concentration; shares compounds with SENP7 block; purified caspase-3, Z-DEVD-aminoluciferin luminescence, 60 min; inhibition, % at 12.5 µM; actives 60% (n = 6,200);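 active means mean inhibition above about 50%, limit read from the data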;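 further: plate controls were enzyme with DMSO for no effect and wells without caspase-3 for full effect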
Luc interf – counter-screen for SENP inhibitors: luminescence interference. AID 488919. shares compounds with SENP7 block. inhibition, % at 12.5 µM. actives 39% (n = 6,200). Pre-incubated SENP8/Z-RLRGG-aminoluciferin, luciferase luminescence interference;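 active means mean inhibition above about 50% when retested at one dose, limit read from the data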;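 further: plate controls were DMSO wells with completed reaction for no effect and substrate without enzyme for full effect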
Numbers without * were called inactive; · = no result given. A selection: hits, their analogues and other compounds. The true share with any hit is near 3%.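 How the source made its calls, unless noted: active means mean inhibition above about 50% in the one-dose retest (limit read from the data); inactive means the rest.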

SMILES	SENP8 block-1	SENP6 block	SENP7 block	SENP8 block-2	TRAIL sens C8	PPC-1+TRAIL kill	SENP8 conf	SENP6 confirm	SENP7 confirm	Casp3 SENP sel	Luc interf
COc1cc2sc3cc(NCCCN4CCOCC4)ccc3c(=O)c2cc1OC	43.1	69.5*	74.9*	-462.9	16.0	·	-10.2	-3.6	-2.2	16.8	29.2
CC(N=Cc1ccccc1O)c1ccccc1 (centres undefined)	-10.9	-7.1	-0.6	14.3	-11.9	22.3	·	·	·	·	·
COc1cccc(CC2(CO)CCN(S(=O)(=O)c3ccc(OC)cc3OC)CC2)c1	2.4	-11.3	10.4	15.7	-1.2	·	·	·	·	·	·
NS(=O)(=O)c1ccc(NC(=O)COC(=O)c2ccc([N+](=O)[O-])s2)cc1	58.7*	-18.8	33.4	37.8	8.4	-4.2	37.4	86.4*	46.6	18.7	7.6
O=C(Nc1ccc2oc(-c3ccccc3F)nc2c1)c1ccccc1F	-2.7	11.7	3.3	-262.6	1.9	·	·	·	·	·	·
Cc1ccsc1/C=N/N=C/c1sccc1C	95.3*	-5.1	98.2*	16.9	30.5	·	-11.7	98.4*	102.8*	86.5*	87.1*
N#CC(=C1CCCC1)c1nc(-c2ccccc2O)cs1	63.2*	85.8*	90.0*	5.2	38.2	28.6	9.1	32.8	39.5	53.3*	54.6*
O=C(Cc1cccs1)Nc1ccc(-c2nc3ccccc3[nH]2)cc1	17.1	59.0*	84.5*	-399.2	42.6	34.3	14.9	18.1	86.9*	67.5*	31.6
COc1ccc(OC)c(N(/C(N)=N/c2nc(C)cc(C)n2)S(=O)(=O)c2ccc(NC(C)=O)cc2)c1	-3.0	-20.4	-2.3	18.3	28.4	·	·	·	·	·	·
C(=N\Nc1nc2ccccc2s1)/c1ccco1	82.9*	92.9*	89.9*	-8.9	24.6	36.6	81.9*	81.6*	96.8*	82.6*	71.9*
COc1cccc(-n2c(CCn3nc(C)c([N+](=O)[O-])c3C)n[nH]c2=S)c1	-2.0	0.0	4.3	2.9	1.2	14.6	·	·	·	·	·
N#Cc1c(-c2ccccc2Cl)noc1/C=C/Nc1ccc(C(=O)O)cc1	95.3*	94.8*	68.7*	-338.1	1.9	16.6	88.7*	97.0*	97.2*	84.1*	11.9
Cn1c(CNc2ccc(Cl)cc2)nc2ccccc21	0.3	0.8	-7.3	17.6	25.6	11.8	·	·	·	·	·
O=C1C=C(Nc2ccc(O)cc2)C(=O)c2ccccc21	95.6*	96.7*	96.0*	39.8	43.0	11.7	64.3*	97.5*	102.6*	96.8*	53.0*
CCCSc1ncnc2[nH]ncc12	·	·	·	-2.7	-13.4	·	·	·	·	·	·
C=CCC(O)(CC=C)CNC(=O)C1CCC(=O)N(CCCc2ccccc2)C1 (centres undefined)	-7.0	2.4	-7.8	-3.1	-4.1	·	·	·	·	·	·
O=[N+]([O-])c1cc(CN2CCOCC2)c2cccnc2c1O	·	·	·	·	·	46.3	·	·	·	·	·
